Data as given in ChEMBL document CHEMBL3988442, “University of Dundee, Small-Polar-MMV Screening Library” (2021).
Hit rate of the full screen: of about 38,000 compounds, about 1,200 (3.2%) showed an effect of 50% or more. The median lay at about -58%. The entries come from a sample that favours strong results as a whole.

What follows are molecules tested on Plasmodium falciparum (assay: Calibr Malaria Delayed Death Assay SOP). Conditions: concentration 4.99e-06 (unit not given; other assays of the set use mol/L).
Type: functional, organism-based
Parameters: scale not given: in the data most compounds retested in dose-response had high values

Compound	Percent Effect
Cc1ncc(CN2CCCC(c3cc(C(N)=O)[nH]n3)C2)s1 (configuration not stated)	-114.1%
CCN(C)S(=O)(=O)NCC1(c2cccc(Br)c2)CC1	-108.3%
CC1CCCN(c2ncc(C(=O)NCc3ccc(F)c(Cl)c3)c(N)n2)C1 (configuration not stated)	-82.32%
Cc1ccc(NCc2cccc3cn[nH]c23)cc1OC1CCOC1 (configuration not stated)	18.44%
COc1cccc(CNc2nc(N3CCOCC3)ns2)c1OC	-58.35%
Cc1ccc(CNCc2c(C(C)C)nn(C)c2N2CCOCC2)s1	43.54%
FC1(F)CCNCC12CCN(c1cccnc1)C2.O=C(O)C(F)(F)F.O=C(O)C(F)(F)F (configuration not stated)	64.81%
Cc1nn(Cc2ccc(C(=O)NCCCN3CCCC3=O)o2)c(C)c1Br	-82.86%
CCOc1ccc2ccccc2c1CNCC1CCS(=O)(=O)C1.Cl (configuration not stated)	73.94%
CC(C)n1cnnc1C1CCCN(S(=O)(=O)CC2CCCC2)C1 (configuration not stated)	-66.23%
COc1ccccc1C(=O)Nc1nc2c(s1)CN(S(=O)(=O)C1CC1)CC2	-86.55%
O=C(O)C(F)(F)F.O=C(O)C(F)(F)F.O=C(O)[C@]12CCCN(Cc3ccsc3)C[C@H]1CN(c1ccccn1)C2	-252.9%
Cc1[nH]c2c(F)cccc2c1CC(=O)NC1CCCCNC1=O (configuration not stated)	-28.67%
CC(C)C(=O)N1CCC2(CCN2CC2CC2)C1.O=C(O)C(F)(F)F (configuration not stated)	-79.93%
O=C(c1occc1CN1C(=O)Cc2ccccc21)N1CC(O)C1	-91.69%
CNC(=O)CS(=O)(=O)C1CCN(S(=O)(=O)c2ccccc2Cl)CC1	-120%
COc1cc(C)ccc1OCCC(=O)N1CCC(N2CC=CC2)C1 (configuration not stated)	-87.08%
c1cc(CNCc2ccnc(N3CCCC3)c2)c2c(c1)OCO2	-28.94%
O=C(CC1CCCC1)NCCNCc1cccc2c1OCCO2	71.86%
COc1ccc(OC)c(-n2nnnc2SCC2CCCN(C)C2)c1 (configuration not stated)	41.34%
CC(C)CC(NC(=O)c1ccn(C)c(=O)c1)c1cccs1 (configuration not stated)	-80.8%

Compound	Percent Effect
CCNc1nc(C)c(C(=O)N(C)Cc2nc(CC)no2)s1	-30.42%
Cn1cccc1C(=O)N1CCN(Cc2cccnc2)c2ncccc2C1.O=C(O)C(F)(F)F.O=C(O)C(F)(F)F	-59.69%
COc1cccc(CN2CCCCCC2c2cccs2)c1OC (configuration not stated)	-76.96%
CNC(=O)CCN1CCCC1c1ccccc1Br (configuration not stated)	-26.77%
COCc1cn([C@@H]2c3ccccc3C3(CCNCC3)[C@H]2O)nn1	-27.47%
CCOCCNC(=O)c1cccnc1Sc1cc(OC)ccc1OC	-83.15%
O=C(O)C(F)(F)F.O=C(O)C(F)(F)F.c1cnc(N2CCOCC3(CCCN(CC4CCOCC4)C3)C2)nc1 (configuration not stated)	-11.39%
c1ccc(Cc2noc(CCNC3CCOC4(CCOCC4)C3)n2)cc1 (configuration not stated)	-44.81%
CNC(=O)c1cc2c(nc1N(C)C)CCN(c1ncccn1)CC2.O=C(O)C(F)(F)F	-20.28%
CCN1CCC2(CC1)CC(NC(=O)c1c[nH]cn1)c1ccccc1O2 (configuration not stated)	-75.27%
CC(c1ccc(F)cc1F)N1CCN(Cc2nccn2C)CC1 (configuration not stated)	-23.71%
O=C(O)C(F)(F)F.c1ccc(NC[C@@H]2CCC[C@@H]3CN(Cc4nccs4)C[C@@H]32)nc1	55.03%
CN1CCC(N(C)CCC(=O)N2CCC(CCc3ccccc3)CC2)C1 (configuration not stated)	17.74%
CN1CCO[C@@H]2CN(S(=O)(=O)c3cccnc3)C[C@@H]2C1.O=C(O)C(F)(F)F.O=C(O)C(F)(F)F	-85.76%
CCOc1ccc(-c2c(C#N)c(N)nc3c2COCC3)cn1	-92.51%
CC(C)Cc1cc(C(=O)NCC2CCCN(Cc3ccco3)C2)on1 (configuration not stated)	-23.35%
COc1ccc2c(c1)C(NCCc1ccccn1)CCCO2 (configuration not stated)	57.17%
Cc1ccc(O)c(CNCC(C)c2nc3ccccc3o2)n1 (configuration not stated)	62.12%
Cc1c(CN(C)c2cc(C3CCCNC3)ncn2)[nH]c2ccccc12 (configuration not stated)	11.41%
COc1ccc(F)c(-c2cc(C)nc(N)n2)c1	-22.79%
Cc1nc(C)c(CC(=O)N2C[C@H]3CC[C@@H]2CN(c2cnccn2)C3)s1	-79.94%

Compound	Percent Effect
CN(C)CCN1CCN(Cc2cccc(C#N)c2)Cc2cccnc21.O=C(O)C(F)(F)F.O=C(O)C(F)(F)F.O=C(O)C(F)(F)F	65.04%
CN(Cc1ccco1)C[C@@H]1OC[C@H]2CN(Cc3nccs3)CC[C@H]21.O=C(O)C(F)(F)F.O=C(O)C(F)(F)F	-54.97%
Cc1ncc(CNCCO)c2cc(C(=O)c3ccc(Br)cc3)oc12.Cl	88.87%
CCOC1CCN(C(=O)c2ccc(-n3ncc(C#N)c3N)cc2)CC1	-36.9%
COc1ccccc1N1CCC(N2CCOCC(CO)C2)CC1 (configuration not stated)	27.34%
Cc1nc(CNC(=O)NC2CCCN(c3ncccn3)C2)cs1 (configuration not stated)	-24.32%
CCc1[nH]c2c(CNc3cncc(C(=O)N(C)C)n3)cc(F)cc2c1C	-100.3%
Cc1ccc(S(=O)(=O)CCC(=O)N(C)Cc2cnn(C)c2)cc1	-22.92%
CCC(CNC1CCN(C(C)=O)CC1)Oc1ccccc1Cl (configuration not stated)	48.49%
COc1ccc2c(c1)NC(=O)C2OC(=O)Cc1ccccc1C (configuration not stated)	10.16%
CC(C)N(C)CC(=O)NCc1ccccc1N1CCN(C)CC1	43.49%
Cc1nn(Cn2ccc(C(=O)N3CCCC(C)C3)n2)c(C)c1Cl (configuration not stated)	-15.8%
O=C(Cc1c[nH]c2ncccc12)NCC(O)c1ccsc1 (configuration not stated)	-112.4%
N#Cc1cnc2c(F)cc(F)cc2c1NC1CCN(CC(N)=O)CC1	-21.61%
COCCN(Cc1sccc1C)C(=O)C1CCN(C(C)C)CC1	57.24%
CN(Cc1cccnc1)[C@@H]1CN(Cc2nccn2C)[C@@H]2CCCO[C@H]12.O=C(O)C(F)(F)F.O=C(O)C(F)(F)F.O=C(O)C(F)(F)F.O=C(O)C(F)(F)F	-14.02%
CC(c1cccnc1)N1CCN(CCO)CC1 (configuration not stated)	-98.51%
Cc1cccnc1CNC(=O)N(CCCO)C1CCc2ccccc21 (configuration not stated)	-23.18%
CC(C)CCN1CCC2(CCCN(c3nncs3)C2)C1.O=C(O)C(F)(F)F (configuration not stated)	-67.46%
Cc1cc(C[C@@H]2CCC[C@H]2NCc2ccccc2C)on1.O=C(O)CC(O)(CC(=O)O)C(=O)O	63.44%
